From PubChem BioAssay AID1508600 (Functional Genomics Laboratory (NCATS/FGL), 2020)
Screen size: about 53,000 sequences; about 3,700 (7%) were called active.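 How the source made its calls: active means gene knockdowns whose robust z-score for IL-1 alpha signal is at least 2 or at most -2, so actives lie on both sides; inactive means the rest.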 The entries come from a sample that favours actives as a whole.

Assay: Components of the Cytosolic LPS Sensing Pathway: Gene Identification via Genome-wide siRNA Screen;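 further: robust z of the log signal after scaling to non-targeting control siRNA wells of the plate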
Conditions: RAW264.7 macrophages, IL-1a HTRF, actives lie on both sides, screened at 100 nM (by protocol), cells primed 5 h with Pam3CSK4 first
Method in brief: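 RAW264.7 mouse macrophages reverse-transfected with single siRNAs (100 nM final) for 48h, primed with Pam3CSK4 for 5 hours, then transfected with LipidA for 24 hour. Supernatant IL-1a read by HTRF; values normalized to negative-control median, log-transformed robust z-scores.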

Sequence	z-score
GGAAAACAACACGAUGAAATT against Tex13b	-1.72 (inactive)
GUGUCCAGUCCUAAAACGATT against Trib3	1.66 (inactive)
GGGCUAUGCCUACUACACUTT against Fn3k	0.976 (inactive)
GGUAUGUUUUAUCUUGACATT against Olfr851	0.269 (inactive)
CCACACCAGAGGUCUUUGATT against Pde4dip	-1.74 (inactive)
GCUAAUGUGGAGGACUCACTT against Chml	-0.574 (inactive)
CGGCUAAAUGCAAGUAAAGTT against Rgma	-1.07 (inactive)
CCAGAUUAUGACAAAGCGUTT against Glyat	-0.0538 (inactive)
CCAUGGACCAAAUGAAGUUTT against Cd44	2.59 (active)
GGUACACAUGAGACAAUAUTT against Whamm	-2.18 (active)
CCCACAAGUUUCAUCUGACTT against Aknaos	-0.164 (inactive)
GGUCUGUGGGAAACAUAAATT against Gria3	-0.233 (inactive)
CCAGUUACUAGUAAUACUCTT against Mcm3ap	-0.0482 (inactive)
GGUAUCUGUGCAAGGGCAATT against Defb5	2.07 (active)
GGACUCCAAGAUCAUGGUCTT against Pnck	1.07 (inactive)
GGCAAAAAUUUUUUCAUGCTT against Abcb4	-0.47 (inactive)
GGAAGUUUAAAGUCUAGAATT against Adcy7	0.477 (inactive)
GGAACCAAUCGGGAUUUUGTT against B330016D10Rik	0.179 (inactive)
GCACAUUUGGACAACCAAUTT against AU018091	-0.973 (inactive)
GGAAUCCUUUCCUAAAUUGTT against Lin9	0.745 (inactive)
GGUGGUUCACAAAUACUGUTT against Agtpbp1	0.264 (inactive)
GGCUGAAGAACUCCUACAATT against Dennd1c	2.17 (active)

Sequence	z-score
GGCUAUUAACAUCUCAGUUTT against Rhbdd1	0.0309 (inactive)
GGAACACUGGAAGAAAGAUTT against Arhgap35	-1.21 (inactive)
GGAUUAUCAAUGAAUAGCATT against Gabrb2	0.913 (inactive)
GGGAAAAGGUCAGUGAAGUTT against Fam219b	-0.305 (inactive)
GGCCAAGUUCAACAUUCCATT against Lilrb4a	0.539 (inactive)
GGCCAUAAAAUGGUAGUAUTT against Trim36	0.0952 (inactive)
GGUGCUGUUUAAAACACAGTT against Aurka	1.25 (inactive)
GGAAUAUUAUGGGUAUCGATT against Cacna1s	0.952 (inactive)
GGAUGAAGUGUGUUUUGGCTT against Sim1	0.95 (inactive)
GGUAAAAUACUACCUGAGATT against Abca15	-0.0103 (inactive)
GGAAGACCCUAAUCUAGUCTT against Cox5b	2.1 (active)
GCCUGAUGUUGUUUCCAAATT against Lias	2.67 (active)
GGAACGAAUUUUAGAUGCATT against Rbbp8	1.14 (inactive)
GCAAGAAGGGACACAGUUUTT against Plk1	0.276 (inactive)
GGUUCUCUAACAGAACUUUTT against Zc3h6	0.768 (inactive)
GGAAUAUCCGUAAUAACUATT against Grin2b	2.82 (active)
GGAAUUAUCUUCAUCCCUGTT against Abhd10	-4.79 (active)
GGGCAUCUUGUAUAUCUGGTT against Spata33	0.363 (inactive)
GGCAAUCUCCUUUAAUUGATT against Zfp329	0.237 (inactive)
GCAUGAAUCGUGCGAAGAUTT against Zfp871	0.903 (inactive)
GGCACUGAAGGAGAACCUGTT against Rbbp8nl	-0.336 (inactive)
GGGAAUAUUUUCAAGUUGCTT against Tmem14a	0.795 (inactive)

Sequence	z-score
GGAGACUGCUAUAUUGGCUTT against 1700092C17Rik	-0.147 (inactive)
GCACUACAGACACUUUUAGTT against Gm5533	-2.12 (active)
CGCAGAUCAAUUUUCAUAGTT against Kif2a	0.471 (inactive)
GUUUUAGGCAACCUUGGGUTT against Olfr1038-ps	-0.14 (inactive)
GGAAGUUUACCAGUCUAUCTT against Pik3c2a	1.4 (inactive)
GCAAUGGAACCACCUCUGATT against Zic5	1.41 (inactive)
GGAGCAGAACAUUAUCUUCTT against Tnn	0.603 (inactive)
GGGAAAGGGUUUUUUAUUCTT against Slc1a1	-0.177 (inactive)
GGGAUAGUGUAAGUUAGUUTT against Dppa4	-0.0875 (inactive)
GGUGCUCAAAGAAUGCAUUTT against Prkar1b	0.367 (inactive)
GGACUAUGCAGUUUUAUUGTT against Chrac1	-0.201 (inactive)
CCAUACAUAUAGACAAUCCTT against AY358078	0.796 (inactive)
GUAUGCUAGCAUGAUCAACTT against Ndufa3	1.05 (inactive)
GUCCUCCAUGAAGAAGCUCTT against Prm3	-0.953 (inactive)
GGUUCUAGGCAGUUUGAUATT against Tlnrd1	1.64 (inactive)
CCAAUUGCUCUCCAUGAAATT against Coro1c	0.331 (inactive)
CCAGUAUAUUCUGAGGGUUTT against Isl1	0.374 (inactive)
GCCGUUACUGAGCUGAAAUTT against Allc	-0.866 (inactive)
GGAUACUGGCAUGAAAUUGTT against Slc22a2	-0.888 (inactive)
GGGCUGUGAACACAAGUGUTT against Megf6	2.02 (active)
CCAGAAACCGUGAUAAAAUTT against Immp2l	2.12 (active)
CCAAAACUUUCCACUCUAATT against Ttc32	0.175 (inactive)

Sequence	z-score
CGGGCUGAAUGUGUUUGUGTT against Slc10a4	2.62 (active)
GGUGGGAAGAGGAAUACACTT against Iffo1	4.73 (active)
GCAGAGAUAAAUUGGAAAGTT against Art2b	0.292 (inactive)
GCUGCAUCGAAAAACUCAGTT against Mycbp2	-0.564 (inactive)
GCUUAUAGAAAACCAGUAATT against Foxd1	0.317 (inactive)
GGCCAUUCUGGAAACUCCATT against Foxp4	-0.0644 (inactive)
GGCAAAGAGUGGUAAGAGUTT against Olfr1166	-2.72 (active)
GCUAUGGUAGCUGAUAACATT against Rell1	1.21 (inactive)
CCUAUGUUUGGUGAUUAUGTT against Alg6	0.264 (inactive)
CCUACCACAUGGAUGAGUATT against Accs	0.525 (inactive)
CCGUAGUAUCCACUGAUUGTT against Olfr1322	-0.34 (inactive)
GGACUUAUUCGAUAUAGUATT against Nt5c1b	-1.23 (inactive)
GCAGAAUAUUAACCAGUGUTT against Ptp4a2	1.15 (inactive)
GGAUAACUCUUUCAAAGACTT against Lrit2	0.768 (inactive)
GGAACUGACAGCUAUGAACTT against Atp6v1d	-0.845 (inactive)
GGCCAGUGUGUGGUCUAAGTT against Cd1d2	1.89 (inactive)
GCUCAACUUGGAAUUGGAGTT against Arhgap29	2.28 (active)
CGGAGUCAUACUUUUUCGATT against Trim12c	0.0182 (inactive)
GGGAGUUAAACUUCUCUGCTT against Tlr13	-0.0637 (inactive)
CGAGCUAUCCACUUAAUCATT against Irak3	-0.859 (inactive)
GGGAAUAGUUUAUAUGGACTT against Ccl20	0.315 (inactive)
GCCUGAUCGAUACGUGAUCTT against Naaladl1	3.35 (active)

Sequence	z-score
GAAGGACACCCUUAUAUUUTT against Olfr1216	0.892 (inactive)
CGGUUCUUUUACCAAGAUCTT against Jak3	-0.781 (inactive)
GGGAUGUGAAAUGCACCUUTT against Rftn1	-1.03 (inactive)
GCUGGCUUUGAUUUAUGGATT against Prkar1a	5.06 (active)
GAGAAACAACAAUUUGGGATT against Gm20815	2.07 (active)
GGAUGUUCUACUGCUACACTT against Dtwd1	-0.706 (inactive)
GCCAUAGCUAUUGUCAUUCTT against Mmp16	0.441 (inactive)
GGAGAGCUAGCCUUAAUAATT against Bspry	4.21 (active)
GGCUCAACGGCUUAGGGAATT against B3gat3	1.42 (inactive)
GGGAGCUGUUAACCUCAUCTT against Mthfr	3.34 (active)
CCCUAUUGAUUCAACUUGGTT against Samt4	0.253 (inactive)
GUUUAACUACAACAAUGAGTT against Dcpp1	1.23 (inactive)
GGCAUUACAGUGUUUCUGCTT against Tgfbr1	-0.288 (inactive)
GGGAGAAUUUUUGUGCAAGTT against Capza3	0.437 (inactive)
GCACCAUUUGAGUUUUUCUTT against Vmn1r8	-0.578 (inactive)
GGAAGAGAGAGACAAGGAUTT against Dap	1.38 (inactive)
GGAAGUACUCUGAAGAUUCTT against Kdm5b	-1.83 (inactive)
GAAGUCCUGGGACUUUAUGTT against Nudt14	0.208 (inactive)
GGAGAAAGUGAUUGACAUATT against Lpin2	-0.0579 (inactive)
